Source: PubChem BioAssay (Tox21)
Activity calls are given as the source filed them. Calls come from the whole dose curve; as a rule, active = well fitted curve in the direction sought with a large enough effect in the repeat runs; inconclusive = weak or mixed curves; inactive = flat fitted curve, though single readings scatter.

assay: qHTS assay to test for compound auto fluorescence at 460 nm (blue) in HepG2 cell free culture (AID 720685); conditions: Cell-free culture medium, blue autofluorescence 405/460 nm; series mostly up to 46 µM; fluorescence, % of fluorescent control: at the top concentration
Source text: U.S. Tox21 Program National Center for Advancing Translational Sciences [NCATS] NIH Chemical Genomics Center [NCGC] U.S. Environmental Protection Agency [EPA] National Institutes of Environmental Health Sciences [NIEHS] National Toxicology Program [NTP] U.S. Food and Drug Administration [FDA] Tox21 Assay Overview: Compound auto fluorescence often interferes with screening of the compound library against various biological targets and signaling pathways. Some of these compounds may have fluorophoric properties. Such properties may interfere with the assay outputs resulting in false positives and/or negatives. To decrease such complications and ensure the compound activities are relevant in terms of biological response, the Tox21 10K compound library was screened for auto fluorescence. From the fluorophores used as reporter signals in our screening assays, the auto fluorescence equivalencies of compounds against three fluorophores have been evaluated: Triamterene, Fluorescein and Rose Bengal sodium for blue, green and red fluorescence, respectively. The fluorescence intensities were measured using Excitation/Emission wavelengths at 405/460nm, 485/535nm and 540/590nm for blue, green and red labels, respectively. This assay includes the blue fluorescence data.
Tox21 Assay Protocol Summary: 5 uL of culture medium (MEM containing 10% FBS) per well was dispensed into black wall/clear bottom 1536-well plates using a Multidrop Combi Dispenser (ThermoFisher Scientific, Waltham, MA). After 23 nL compound or DMSO vehicle was transferred into assay plate by a pintool work station (Kalypsys, San Diego, CA), fluorescence intensities in the assay plates were measured by an Envision (PerkinElmer, Shelton, CT) plate reader using three labels for measuring blue, green and red fluorescence at […] 460, 535 and 590nm respectively.
% is set by controls: 0 for no effect and ±100 for the full control effect.

SMILES | fluorescence, % of fluorescent control
CCc1ccc2c(c1)N(CC(C)CN(C)C)c1ccccc1S2 (stereo not given) | -0.0221% (inactive)
Cc1nnc(C(C)C)n1C1C[C@H]2CC[C@@H](C1)N2CC[C@H](NC(=O)C1CCC(F)(F)CC1)c1ccccc1 (stereo not given in full) | -0.0709% (inactive)
CC#CCC(C)[C@H](O)/C=C/[C@@H]1[C@H]2C/C(=C/CCCC(=O)O)C[C@H]2C[C@H]1O (stereo not given in full) | -0.0124% (inactive)
Clc1cc(Cl)c(OCC#CI)cc1Cl | 0.0115% (inactive)
C[C@@H]1CCC2[C@@H](C)[C@@H](O)O[C@@H]3O[C@@]4(C)CC[C@@H]1[C@@]23OO4 (stereo not given in full) | -0.0309% (inactive)
CCC(=O)c1ccc2c(c1)N(CCCN1CCN(CCO)CC1)c1ccccc1S2 | 0.212% (inactive)
CC1(C)S[C@@H]2[C@H](NC(=O)[C@H](NC(=O)N3CCN(S(C)(=O)=O)C3=O)c3ccccc3)C(=O)N2[C@H]1C(=O)O | -0.0405% (inactive)
CN[C@@H]1[C@H](O[C@H]2[C@H](O[C@H]3[C@H](O)[C@@H](O)[C@H](N=C(N)N)[C@@H](O)[C@@H]3N=C(N)N)O[C@@H](C)[C@]2(O)CO)O[C@@H](CO)[C@H](O)[C@H]1O | 0.013% (inactive)
Nc1ncnc2c1ncn2CCOCP(=O)(O)O | 0.0927% (inactive)
CC(=O)Oc1cccc(C(=O)O)c1OC(C)=O | 4.88% (inactive)
CCCCC(F)(F)[C@@]1(O)CC[C@H]2[C@@H](CC(=O)[C@@H]2CCCCCCC(=O)O)O1 | -0.0136% (inactive)
CCCCCCCCCCCCCCCC(=O)OC[C@@H](NC(=O)C(Cl)Cl)[C@H](O)c1ccc([N+](=O)[O-])cc1 | -0.0018% (inactive)
CC1(C)N=C(N)N=C(N)N1c1ccc(Cl)cc1 | -0.0683% (inactive)
S=C=Nc1ccc(N=C=S)cc1 | -0.025% (inactive)
CN=C(NC)NCc1ccccc1 | -0.0473% (inactive)
CC(=O)O[C@H]1C(=O)[C@@]2(C)[C@H]([C@H](OC(=O)c3ccccc3)[C@]3(O)C[C@H](OC(=O)[C@H](O)[C@@H](NC(=O)c4ccccc4)c4ccccc4)C(C)=C1C3(C)C)[C@]1(OC(C)=O)CO[C@@H]1C[C@@H]2O | -0.0458% (inactive)
CCN(CC)CCOCCOC(=O)C(CC)(CC)c1ccccc1 | -0.16% (inactive)
N[C@H](CCC(=O)O)C(=O)O | -0.0566% (inactive)
Cn1cc(NC(=O)c2cc(NC(=O)c3cc(NC=O)cn3C)cn2C)cc1C(=O)NCCC(=N)N | 0.149% (inactive)
CC(=O)N(CC(C)C(=O)O)c1c(I)cc(I)c(N)c1I (stereo not given) | -0.151% [at 18.6 µM] (inactive)

SMILES | fluorescence, % of fluorescent control
CCCCc1cc2c(=O)c(C(=O)OC)c[nH]c2cc1OCc1ccccc1 | -0.0928% (inactive)
CC(=O)N=c1sc(S(N)(=O)=O)nn1C | -0.0063% [at 18.6 µM] (inactive)
Clc1ccc(COC(Cn2ccnc2)c2ccc(Cl)cc2Cl)c(Cl)c1 (stereo not given) | 0.0037% [at 18.6 µM] (inactive)
O=[N+]([O-])c1ccc(Oc2ccc(N=C=S)cc2)cc1 | 0.0194% (inactive)
CC(Oc1ccccc1)C(=O)N[C@@H]1C(=O)N2[C@@H]1SC(C)(C)[C@@H]2C(=O)O (stereo not given in full) | 0.0111% [at 18.6 µM] (inactive)
O=C(c1cc2ccccc2o1)N1CCN(Cc2ccccc2)CC1 | -0.0779% (inactive)
CCN(CC)c1ccc(C(=C2C=CC(=[N+](CC)CC)C=C2)c2ccccc2)cc1 | 0.127% (inactive)
CCCC1C(=O)N2C(N(C)C)=Nc3ccc(C)cc3N2C1=O (stereo not given) | -0.177% [at 18.6 µM] (inactive)
CCC(C)C(C(=O)OCC[N+](C)(CC)CC)c1ccccc1 (stereo not given) | -0.0288% (inactive)
CC(=O)Nc1c(I)c(C(=O)O)c(I)c(N(C)C(C)=O)c1I | 0.132% (inactive)
CC[C@@H]1/C=C(\C)C[C@H](C)C[C@H](OC)[C@H]2O[C@@](O)(C(=O)C(=O)N3CCCC[C@H]3C(=O)O[C@H](/C(C)=C/[C@@H]3CC[C@@H](Cl)[C@H](OC)C3)[C@H](C)[C@@H](O)CC1=O)[C@H](C)C[C@@H]2OC | -0.0486% (inactive)
O=S(O)CNc1ccc(S(=O)(=O)c2ccc(NCS(=O)O)cc2)cc1 | -0.12% (inactive)
C=C[C@]1(C)C[C@@H](OC(=O)CSCCN(CC)CC)[C@]2(C)[C@H](C)CC[C@]3(CCC(=O)[C@H]32)[C@@H](C)[C@@H]1O | -0.132% (inactive)
CS(=O)(=O)NC(=O)CCC/C=C\C[C@H]1C(=O)C[C@@H](O)[C@@H]1/C=C/[C@H](O)COc1ccccc1 | 0.203% (inactive)
CC[C@H]1OC(=O)[C@H](C)[C@@H](O[C@H]2C[C@@](C)(OC)[C@@H](O)[C@H](C)O2)[C@H](C)[C@@H](O[C@@H]2O[C@H](C)C[C@H](N(C)C)[C@H]2O)[C@](C)(O)C[C@@H](C)[C@@H]2N[C@@H](COCCOC)O[C@@H]([C@H]2C)[C@]1(C)O | 0.123% (inactive)
CC1(C)S[C@@H]2[C@H](NC(=O)C(C(=O)O)c3ccsc3)C(=O)N2[C@H]1C(=O)O (stereo not given in full) | 0.188% (inactive)
CC(C)(CO)[C@@H](O)C(=O)NCCC(=O)NCCSSCCNC(=O)CCNC(=O)[C@H](O)C(C)(C)CO | -0.0265% (inactive)
O=C(O)[C@@H](O)[C@H](O)[C@H](O)[C@@H](O)C(=O)O (tested in a mixture with another compound) | -0.119% (inactive)
CS(=O)(=O)OCC(O)C(O)COS(C)(=O)=O (stereo not given) | -0.0111% (inactive)
O=S(=O)(O)Oc1ccc(C(c2ccc(OS(=O)(=O)O)cc2)c2ccccn2)cc1 | 0.0342% (inactive)
